# Assay results: ChEMBL document CHEMBL1157539, “Thousands of chemical starting points for antimalarial lead identification” (Nature, 2010)
# Test system: Plasmodium falciparum
# Test: GSK_TCMDC: Inhibition of Plasmodium falciparum 3D7 in whole red blood cells, using parasite LDH activity as an index of growth. Test compounds present at 2uM
# Assay type: functional
row,SMILES,Inhibition [%]
1,CC1(C)NC(N)=NC(=N)N1OCOc1ccc(Cl)cc1.Cl,94
2,Cc1ccc(C2CC(c3cccs3)=NN2C(=O)c2ccc(Br)o2)cc1 (stereo not given),99
3,Cc1cccc2nc(-c3ccc(-c4cccc(NC(=O)Nc5ccc(F)c(F)c5F)c4)cc3)[nH]c12,100
4,COC(=O)c1cccc(OCCNC2CCN(C[C@H](O)c3ccnc4ccc(OC)cc34)CC2)c1.O=C(O)C(=O)O,100
5,CC(Cc1ccc(C(=O)Nc2ccc(CC(C)NCCc3cccc(Cl)c3)cc2)cc1)NCCc1ccc(C(F)(F)F)cc1 (stereo not given),100
6,Cc1nc(N/C=C/c2ccc(O)cc2)cc(N2CCCC2)n1,93
7,Cc1nc(-c2cccc3c(NC(=O)Nc4ccc5nccc(N6CCN(C)CC6)c5c4)cccc23)no1.Cl,100
8,COc1cc(Cc2cnc(N)nc2N)cc(OCCCCCC(N)=O)c1OC,90
9,CCc1nc2nc(C)cc(Nc3ccc(F)c(Cl)c3)n2n1,90
10,COc1ccc2ncc(F)c([C@@H](O)CN3CCC(NCc4ccc5c(c4)NCCS5)CC3)c2n1.Cl,99
11,COc1ccc(N2CCN(CCCCNC(=O)c3ccc(NC(=O)c4cccc(Cl)c4)cc3)CC2)c(OC)c1,100
12,CC(C)N1CCN(C(CN2CCN(CCCOc3cccc(F)c3)CC2)c2ccc(F)cc2)CC1.Cl (stereo not given),92
13,CC1(C)NC(N)=NC(=N)N1OCOc1cc(Cl)c(Cl)cc1Cl.Cl,96
14,COc1ccc(-c2ccccc2CNC2Cc3ccccc3C2)cc1S(=O)(=O)NCCN1CCCC1.O=C(O)C(F)(F)F,96
15,CNCC(C)(C)c1nc(-c2ccc(Cl)c(O)c2)c(-c2ccncc2)[nH]1.Cl,98
16,CCOc1cc(/C=N/Nc2nc3ccccc3[nH]2)ccc1OCc1ccc([N+](=O)[O-])cc1,100
17,Cc1ccc(C(NC(=O)c2ccccc2)c2ccc3cccnc3c2O)cc1 (stereo not given),92
18,c1ccc(-c2nc(Nc3nc4ccccc4[nH]3)[nH]c2-c2ccccc2)cc1,96
19,COc1ccc2nccc(N3C[C@H]4C[C@@H]3CN4CCNCc3ccc4c(n3)NC(=O)CS4)c2n1.Cl,99
20,CC(Cc1ccc(C(=O)OCCOC(=O)c2ccc(CC(C)NCC(O)c3cccc(C(F)(F)F)c3)cc2)cc1)NCC(O)c1cccc(C(F)(F)F)c1 (stereo not given),98

row,SMILES,Inhibition [%]
1,CC(C)C(=O)NC(c1cccs1)c1cc(Cl)c2cccnc2c1O (stereo not given),91
2,Cc1cc2ccccc2c(CON2C(=N)N=C(N)NC2(C)C)c1C.Cl,93
3,COc1ccc(S(=O)(=O)N2CCOCC2)cc1NC(=O)c1cc2ccccc2o1,93
4,Cc1ccc(O)cc1Nc1ccnc2cc(-c3ccccc3)ccc12.Cl,100
5,CCN(CC)CC(O)Cc1c2ccc([N+](=O)[O-])cc2nc2cc(OC)c(OC)cc12 (stereo not given),100
6,O=C(Nc1ccc(-c2nc3ccccc3[nH]2)cc1)c1ccc(N2CCOCC2)c([N+](=O)[O-])c1,100
7,O=C(Nc1ccc(Cl)cc1)Nc1cccc(-c2ccc(-c3nc4ccccc4[nH]3)cc2)c1,87
8,CC(C)[C@H](NC(=O)c1ccc(O)c(-c2cccc(C(F)(F)F)c2)c1)C(=O)NCCN1CCCCC1,99
9,OC(c1ccc(Cl)cc1)(c1ccc(Cl)cc1)C(c1ccc(Cl)cc1)n1ccnc1 (stereo not given),100
10,O=C(Nc1cccc(CN2CCCN(CCc3ccccc3)CC2)c1)c1cc2ccccc2s1.O=C(O)C(F)(F)F,93
11,COc1ccc(Cl)cc1N1CCN(CCCNC(=O)c2ccc(-c3nc4cc5ccccc5cc4[nH]3)c(F)c2)CC1,99
12,CN(C)c1nc2cc(-n3cnc4cc(-c5ccc(Cl)cc5)sc4c3=O)ccc2n1CCCN1CCCC1.O=C(O)C(F)(F)F,97
13,CC(=O)Oc1cc(C)ccc1C1CCN(CCCCNC(=O)c2ccc(-c3ccc(C(F)(F)F)cc3)cc2)CC1,100
14,Cc1cccc2nc(-c3ccc(-c4cccc(NC(=O)C(C)CN(C)C)c4)cc3)[nH]c12 (stereo not given),99
15,CCN(CCCN1CCCCC1)c1cc(C)nc(Nc2ccc(C(C)C)cc2)n1.O=C(O)C(F)(F)F,100
16,CCN(CC)CCN(Cc1ccc(-c2ccc(C(F)(F)F)cc2)cc1)C(=O)Cn1c(SCc2ccc(F)cc2)nc(=O)c2sccc21.O=C(O)C(O)C(O)C(=O)O,100
17,CC(C)N1CCC(N(Cc2ccc(-c3ccc(C(F)(F)F)cc3)cc2)C(=O)Cn2c(SCc3cccc(F)c3F)cc(=O)c3c2CCC3)CC1.O=C(O)C(O)C(O)C(=O)O,88
18,CC(C)(Oc1ccc(Cl)cc1)C(=O)NCCC1CCN(CCCCCNC(=O)/C=C/c2ccc(Cl)c(Cl)c2)CC1,87
19,O=C(Nc1ccc(OC2CCN(Cc3ccc(F)cc3)CC2)c(Cl)c1)c1ccoc1.O=C(O)C(F)(F)F,89
20,CNC(=O)C1Cc2c([nH]c3cc(Br)ccc23)C2(CCN(CCc3ccccc3)CC2)N1 (stereo not given),100
